The values below come from PubChem BioAssay (EPA / NIEHS).

The source made the active and inactive calls. The calls were made as follows: active = hit-call score of the fitted dose curve at least 0.9, where 1 is the maximum; inactive = score below 0.9.

The nature of the experiment: APR_HepG2_StressKinase_24hr: Apredica 24-hour HepG2 Assay for Stress Kinase (AID 2282922). The conditions noted are these: HepG2 stress kinase (phospho-c-Jun) imaging, actives raise or lower the signal. How it is done:
APR_HepG2_24hr is a cell-based, multiplexed-readout assay that uses HepG2, a human liver cell line, with measurements taken at 24 hours after chemical dosing in a 384-well plate.APR_HepG2_StressKinase_24hr is one of 10 assay component(s) measured or calculated from the APR_HepG2_24hr assay. It is designed to make measurements of enzyme activity, a form of enzyme reporter, as detected with fluorescence intensity signals by HCS Fluorescent Imaging technology.Data from the assay component APR_HepG2_StressKinase_24hr was analyzed into 1 assay endpoint. This assay endpoint, APR_HepG2_StressKinase_24hr, was analyzed with bidirectional fitting relative to DMSO as the negative control and baseline of activity. Using a type of enzyme reporter, measures of protein for gain or loss-of-signal activity can be used to understand the signaling at the pathway-level as they relate to the gene . Furthermore, this assay endpoint can be referred to as a primary readout, because this assay has produced multiple assay endpoints where this one serves a signaling function. To generalize the intended target to other relatable targets, this assay endpoint is annotated to the cell cycle intended target family, where the subfamily is stress response.
Cells were treated with dimethyl sulfoxide (DMSO) as a solvent control at a final concentration of 0.5% v/v or with compounds in DMSO with a resulting final DMSO concentration of 0.5% v/v. Compound treatment was done at concentrations of 0.39, 0.78, 1.56, 3.12, 6.24, 12.5, 25, 50, 100, and 200 uM in duplicate on each plate. Cells were treated with compounds for 1, 24, or 72 hr. Carbonyl […] m-chloro-phenylhydrazone (CCCP) and taxol were used as positive controls for mitochondrial function and cytoskeletal stability, respectively; DMSO served as the negative control for this experiment. Cells were fixed by the direct addition of 50 uL formaldehyde in Hank's Balanced Salt Solution (HBSS) to a final concentration of 3.7%. After incubation in the fixation medium for 30 min at room temperature (293-298 K), cells were rinsed twice with HBSS and treated with cell permeabilization buffer (16 uL of 0.5% Triton X-100) for 10 min at room temperature (293-298 K) before labeling. For mitochondrial membrane potential and mitochondrial measurements, pre-fixed cells were incubated with 50 uL of MitoTracker Red CMXRos (Invitrogen) at a concentration of 250 nM for 30 min before fixation. In the remaining cases, post-fixed cells were labeled by incubation with a multiplexed mixture of primary antibodies in HBSS for 60 min at room temperature (293-298 K) to detect immunoreactivity of c-Jun (1:500), phospho-histone H3 (1:100), phospho-histone H2A.x (1:200), p53 (1:400), alpha-tubulin (1:200) and Hoechst 33342 (2 ug/mL). Cells were labeled for multiplexed imaging on two separate plates: a) Hoechst 33342, MitoTracker Red, phospho-histone H3, and alpha-tubulin, and b) Hoechst 33342, phospho-histone H2A.x, and c-Jun. A final rinse with HBSS (50 uL) was performed before analysis. The primary and secondary antibodies for the proteins were phospho-histone H3 (rabbit anti-phospho-histone H3 and FITC-donkey anti-rabbit IgG), phospho-histone H2A.x (mouse anti-phospho-histone H2A.x and FITC-donkey anti-mouse IgG), c-Jun (rabbit anti-phospho-c-Jun and Cy3-donkey anti-rabbit IgG), p53 (sheep anti-p53 and Cy5-donkey anti-sheep IgG), alpha-tubulin (mouse anti-alpha-tubulin and Cy5-donkey anti-mouse IgG). These antibodies are available as the CellCiphr HepG2 assay kit (Millipore).Digital images of each well were captured using a Cellomics ArrayScan VTI (Thermo Scientific Cellomics) (0.8 NA objective, 0.63x optical coupler, and XF-93 filter set) at 20x magnification. The images were acquired using the autofocus feature of the ArrayScan instrument, which entails the following steps. First, the camera focuses on channel 1 (Hoechst 33342), where nuclei are identified. Second, a Z offset of 1 um is used for capturing mitochondria (MitoTracker Red). […]
`CC(=O)CC(C)(C)O`: the AC50 (as a rule, the concentration giving half of the maximal activity seen) was 100 µM (active).
As for `CCN(CC)CCNc1ccc(CNC=O)c2sc3ccc(OC)cc3c(=O)c12`, the compound was classed as inactive.
Regarding `CCCCCCCCCCCCCCCS(=O)(=O)Oc1ccccc1`, the call was inactive.
In the case of `Oc1cc2ccccc2c2ccccc12`, the AC50 was 121 µM (active).
As to `CCCCCCCC(=O)O`, the compound was classed as inactive.
The same measure, in the same setting: then `c1ccc2c(c1)ccc1ccccc12`, with “inactive”; and `CCCCC(CC)COC(=O)CCCCC(=O)OCc1ccccc1` (stereo not given), with “inactive”; and `CCCCCCC(=O)O`, with “inactive”.
Consider `CC(C)(C)c1cccc(C(C)(C)C)c1O`, for which the call was inactive.
On to `CCCCCCCCCCCCc1ccccc1S(=O)(=O)O`, for which the compound was classed as inactive.
Turning to `CCCCCCCCOC(=O)CCCCCCCCC(=O)OCCCCCCCC`, the call was inactive.
Still for that read-out and setting: then `c1ccc2cc3c(ccc4ccccc43)cc2c1`, with “inactive”.
`CC(O)CO` (stereo not given): the compound was called inactive.
On the same count and under the same terms, then `CCOC(=O)CC(O)(CC(=O)OCC)C(=O)OCC`, with “inactive”; and `O=C(O)c1ccccc1C(c1ccc(O)cc1)c1ccc(O)cc1`, with “inactive”; and `CCCOC(=O)c1ccc(O)cc1`, with “inactive”.
As to `O=C(/C=C/c1ccc(O)cc1)CC(=O)/C=C/c1ccc(O)cc1`, the AC50 was 100 µM (active).
With `CCCOc1sc(C(=O)N2CCC(c3cc(CN)ccc3F)CC2)c(C)c1Br`, the call was inactive.
Same read-out and setting: then `COC(=O)CCCCC(=O)OC`, with “inactive”; and `Cc1cc(CCN2CCN(c3nsc4ccccc34)CC2)cc2c1NC(=O)CC2(C)C`, with “inactive”.
As to `OCCC(F)(F)C(F)(F)C(F)(F)C(F)(F)C(F)(F)C(F)(F)C(F)(F)C(F)(F)F`, the AC50 was 29.2 µM (active).
For the compound `C=C(C)C(=O)OCCC(F)(F)C(F)(F)C(F)(F)C(F)(F)C(F)(F)C(F)(F)F`, the compound was classed as inactive.
Same read-out and setting: then `COc1cc(CCC(=O)CC(=O)CCc2ccc(O)c(OC)c2)ccc1O`, with “inactive”; and `CC[C@H](C)[C@@H](C(=O)O)n1sc2ccccc2c1=O`, with “inactive”.
Same read-out and setting: then `O=C(O)Cc1cc(I)c(Oc2cc(I)c(O)c(I)c2)c(I)c1`, with “inactive”.
On the same count and under the same terms, then `O=[N+]([O-])c1ccc(O)cc1`, with “inactive”; and `NC(=O)N1C(=O)C(C(=O)c2cc(Cl)cs2)c2cc(F)c(Cl)cc21` (stereo not given), with “inactive”.
In the case of `Nc1cccc2c(N)cccc12`, the result was inactive.
Still for that read-out and setting: then `CCc1ccc(CCOc2ccc(CC3SC(=O)NC3=O)cc2)nc1` (stereo not given), with “inactive”.
On the same count and under the same terms, then `COCC(C)OCC(C)O` (stereo not given), with “inactive”; and `ClC1=C(Cl)C(Cl)(Cl)C(Cl)=C1Cl`, with “inactive”.
Consider `NC(=O)N(O)[C@@H]1C=C[C@H](Oc2cccc(Oc3ccc(F)cc3)c2)C1`, for which the result was inactive.
The same measure, in the same setting: then `CCCCCCCCC(=O)O`, with “inactive”; and `CN1CCC[C@H]1c1cccnc1`, with “inactive”.
Still for that read-out and setting: then `OC1CCC(C2CCCCC2)CC1` (stereo not given), with “inactive”; and `O=c1c(-c2ccc(O)cc2)coc2cc(O)ccc12`, with “inactive”; and `CC(C)(C)CC(C)(C)c1ccc(O)c(-n2nc3ccccc3n2)c1`, with “inactive”.
Consider `CC1=C(/C=C/C(C)=C/C=C/C(C)=C/C(=O)O)C(C)(C)CCC1`, for which the call was inactive.
Regarding `CCC(C)(C)C1CCC(O)CC1` (stereo not given), the call was inactive.
Same read-out and setting: then `CCCCC[C@H](O)CC(=O)CCc1ccc(O)c(OC)c1`, with “inactive”.
